Reference: PubChem BioAssay
“And” between values parts separate entries of the source, which are not always exact repeats. Equal entries are not always repeated. Results filed as inconclusive are left out. The source made the active and inactive calls.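 Rule for the calls, unless noted: active = normalized viability below 100% at a tested concentration; inactive = the rest.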

How the values were obtained:
[1] = growth inhibition of DIPG glioma cells, dose response, cell-based, SU-DIPG-XIII, MIPE5.0, CellTiter-Glo, qHTS (AID 1347064; cut-off not given, nearly all actives have AC50 up to about 23 µM;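 for AC50: cells exposed to compound for 48 hours before the viability read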); conditions: SU-DIPG-XIII viability, CellTiter-Glo ATP luminescence
[2] = viability loss in pontine glioma line – cell-based, SU-DIPG-XXV, MIPE5.0, CellTiter-Glo, qHTS, dose response (AID 1347065; cut-off not given, nearly all actives have AC50 up to about 26 µM;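 note: cells exposed to compound for 48 hours before ATP readout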); conditions: CellTiter-Glo ATP luminescence
[3] = SU-DIPG-XXV glioma cell viability, MIPE5.0 library, qHTS (AID 1347068; cut-off not given, nearly all actives have IC50 up to about 30 µM)
[4] = JHH-DIPG-1 glioma cell viability, MIPE5.0 library, CellTiter-Glo luminescence, qHTS (AID 1347067; cut-off not given, nearly all actives have AC50 up to about 26 µM;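 note: cells exposed to compound for 48 hours before readout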); conditions: JHH-DIPG-1 glioma viability, CellTiter-Glo ATP luminescence
[5] = SU-DIPG-VI glioma cell viability, MIPE4.0 library, CellTiter-Glo luminescence, qHTS (AID 1347066; cut-off not given, nearly all actives have AC50 up to about 30 µM;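 note: cells exposed to compound for 48 hours before readout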); conditions: CellTiter-Glo ATP luminescence
[6] = liver-stage malaria parasite growth inhibition, primary screen, cell-based, HepG2, luciferase luminescence, HepG2 viability (AID 624349; in the data active = parasite load remaining mostly below about 12%, no sharp cut-off; inactive = mostly above about 10%;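 note: 100% = mean of DMSO negative control wells on the same plate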); conditions: P. berghei liver stage in HepG2, luciferase luminescence, concentration not given here; parasite load remaining: stronger effect = lower value; viability: measured here: HepG2 viability without parasites
[7] = kinase inhibitors against Plasmodium liver-stage infection, cell-based, known kinase inhibitor set, luminescence, hepatoma host viability (AID 624392; call rule not given here;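 note: infected cells incubated roughly two days before readout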); conditions: Plasmodium liver stage in hepatoma cells, luciferase luminescence, concentration not given here; liver cell % of control: measured here: host liver cell viability; parasite % of control: stronger effect = lower value
[8] = ovarian cancer cell viability with rucaparib, profiling panel, oncology-focused library, rucaparib conditional (AID 1508598); conditions: patient-derived ovarian cancer cells, CellTiter-Glo viability, 144 h, stronger effect = lower value
[9] = at 0.000305 µM, OCI-C5x cells, with rucaparib 10 µM, 100% = cells with rucaparib alone
[10] = at 0.000305 µM, OCI-C5x cells, without rucaparib
[11] = at 0.000305 µM, OCI-P5x cells, with rucaparib 20 µM, 100% = cells with rucaparib alone
[12] = at 0.000305 µM, OCI-P5x cells, without rucaparib
[13] = at 0.00122 µM, OCI-C5x cells, with rucaparib 10 µM, 100% = cells with rucaparib alone
[14] = at 0.00122 µM, OCI-C5x cells, without rucaparib
[15] = at 0.00122 µM, OCI-P5x cells, with rucaparib 20 µM, 100% = cells with rucaparib alone
[16] = at 0.00122 µM, OCI-P5x cells, without rucaparib
[17] = at 0.00488 µM, OCI-C5x cells, with rucaparib 10 µM, 100% = cells with rucaparib alone
[18] = at 0.00488 µM, OCI-C5x cells, without rucaparib
[19] = at 0.00488 µM, OCI-P5x cells, with rucaparib 20 µM, 100% = cells with rucaparib alone
[20] = at 0.00488 µM, OCI-P5x cells, without rucaparib
[21] = at 0.0195 µM, OCI-C5x cells, with rucaparib 10 µM, 100% = cells with rucaparib alone
[22] = at 0.0195 µM, OCI-C5x cells, without rucaparib
[23] = at 0.0195 µM, OCI-P5x cells, with rucaparib 20 µM, 100% = cells with rucaparib alone
[24] = at 0.0195 µM, OCI-P5x cells, without rucaparib
[25] = at 0.0781 µM, OCI-C5x cells, with rucaparib 10 µM, 100% = cells with rucaparib alone
[26] = at 0.0781 µM, OCI-C5x cells, without rucaparib
[27] = at 0.0781 µM, OCI-P5x cells, with rucaparib 20 µM, 100% = cells with rucaparib alone
[28] = at 0.0781 µM, OCI-P5x cells, without rucaparib
[29] = at 0.313 µM, OCI-C5x cells, with rucaparib 10 µM, 100% = cells with rucaparib alone
[30] = at 0.313 µM, OCI-C5x cells, without rucaparib
[31] = at 0.313 µM, OCI-P5x cells, with rucaparib 20 µM, 100% = cells with rucaparib alone
[32] = at 0.313 µM, OCI-P5x cells, without rucaparib
[33] = at 1.25 µM, OCI-C5x cells, with rucaparib 10 µM, 100% = cells with rucaparib alone
[34] = at 1.25 µM, OCI-C5x cells, without rucaparib
[35] = at 1.25 µM, OCI-P5x cells, with rucaparib 20 µM, 100% = cells with rucaparib alone
[36] = at 1.25 µM, OCI-P5x cells, without rucaparib
[37] = at 5 µM, OCI-C5x cells, with rucaparib 10 µM, 100% = cells with rucaparib alone
[38] = at 5 µM, OCI-C5x cells, without rucaparib
[39] = at 5 µM, OCI-P5x cells, with rucaparib 20 µM, 100% = cells with rucaparib alone
[40] = at 5 µM, OCI-P5x cells, without rucaparib

**Q.** Which outcome [1] does the source give for `Cc1cc(-c2cnn3c(NCC4CC(C)(O)C4)cc(Oc4cccnc4)nc23)ccc1C(=O)NC1CC1` (configuration not stated) here?
**A.** inactive

**Q.** What about the AC50 [2] of the same molecule?
**A.** 1.48 µM (active)

**Q.** And the outcome [3]?
**A.** inactive

**Q.** With `C[C@H]1CNCCCN1S(=O)(=O)c1cccc2cncc(F)c12` as the molecule, how does the outcome [1] read?
**A.** inactive

**Q.** And the outcome [4]?
**A.** inactive

**Q.** And the outcome [3]?
**A.** inactive

**Q.** Which outcome [1] does the source give for `CC1(N)CCN(c2cccnc2NC(=O)c2nc(-c3ncccc3C(F)(F)F)cnc2N)CC1` here?
**A.** inactive

**Q.** What about the outcome [4] of the same molecule?
**A.** inactive

**Q.** With `Nc1ncnc2c1nc(Cl)n2[C@@H]1O[C@H](CO)[C@@H](O)[C@H]1O` as the molecule, how does the AC50 [1] read?
**A.** 16.6 µM (active)

**Q.** And the AC50 [5]?
**A.** 23.5 µM (active)

**Q.** And the outcome [3]?
**A.** inactive

**Q.** Which outcome [1] does the source give for `COC(=O)N[C@@H](C)CNc1nccc(-c2cn(C(C)C)nc2-c2cc(Cl)cc(NS(C)(=O)=O)c2F)n1` here?
**A.** inactive

**Q.** What about the AC50 [2] of the same molecule?
**A.** 1.48 µM (active)

**Q.** What about the outcome [3] of the same molecule?
**A.** inactive

**Q.** For `CC1(N)CCN(c2cnc(-c3cccc(Cl)c3Cl)c(N)n2)CC1`, which outcome [1] is on record?
**A.** inactive

**Q.** And the outcome [4]?
**A.** inactive

**Q.** And the outcome [3]?
**A.** inactive

**Q.** For `O=C(Nc1ccc(F)c(C(F)(F)F)c1)Nc1nnc(-c2ccncc2)s1`, which outcome [1] is on record?
**A.** inactive

**Q.** And the outcome [5]?
**A.** inactive

**Q.** And the outcome [4]?
**A.** inactive

**Q.** What about the outcome [3] of the same molecule?
**A.** inactive

**Q.** For `CN(C)S(=O)(=O)c1ccc2c(c1)C(=Cc1cc3c([nH]1)CCCC3)C(=O)N2`, which outcome [1] is on record?
**A.** inactive

**Q.** And the outcome [5]?
**A.** inactive

**Q.** What does the source list for `Nc1nccc(-c2c(-c3ccc(F)cc3)ncn2C2CCCCC2)n1`?
**A.** outcome [1]: inactive; outcome [4]: inactive; outcome [3]: inactive

**Q.** With `Nc1ccn([C@@H]2C(F)=C(CO)[C@@H](O)[C@H]2O)c(=O)n1` as the molecule, how does the outcome [1] read?
**A.** inactive

**Q.** And the outcome [4]?
**A.** inactive

**Q.** What about the outcome [3] of the same molecule?
**A.** inactive

**Q.** With `Cc1c(-c2ccc(-c3ccccc3F)cc2)nc2ccc(F)cc2c1C(=O)O` as the molecule, how does the outcome [1] read?
**A.** inactive

**Q.** And the outcome [4]?
**A.** inactive

**Q.** What does the source list for `Cc1c(Cl)cccc1S(=O)(=O)Nc1nc(CCN2CCOCC2=O)cs1`?
**A.** outcome [1]: inactive; outcome [2]: inactive; outcome [3]: inactive

**Q.** Which results are given for `COc1ccc2nc3n[nH]c(C)c3c(NCCOCCO)c2c1`?
**A.** parasite load remaining [6]: 46.1% (inactive); viability [6]: 90.1%

**Q.** What does the source list for `CN(C)CCOc1cc(-c2cn[nH]c2)ccc1NC(=O)C1COc2ccccc2O1` (configuration not stated)?
**A.** liver cell % of control [7]: 74.6% and 79.4% and 100%; parasite % of control [7]: 63.3% (inactive) and 69.1% (inactive) and 49.5% (inactive)

**Q.** Which viability [8, 9] does the source give for `CN1CCN(c2nc(C3=C(c4c[nH]c5ccccc45)C(=O)NC3=O)c3ccccc3n2)CC1` here?
**A.** 105% (inactive)

**Q.** What about the viability [8, 10] of the same molecule?
**A.** 102% (inactive)

**Q.** And the viability [8, 11]?
**A.** 96.2% (active)

**Q.** And the viability [8, 12]?
**A.** 83.9% (active)

**Q.** What about the viability [8, 13] of the same molecule?
**A.** 116% (inactive)

**Q.** What about the viability [8, 14] of the same molecule?
**A.** 119% (inactive)

**Q.** And the viability [8, 15]?
**A.** 102% (inactive)

**Q.** And the viability [8, 16]?
**A.** 88.4% (active)

**Q.** And the viability [8, 17]?
**A.** 112% (inactive)

**Q.** What about the viability [8, 18] of the same molecule?
**A.** 120% (inactive)

**Q.** And the viability [8, 19]?
**A.** 106% (inactive)

**Q.** And the viability [8, 20]?
**A.** 97.3% (active)

**Q.** What about the viability [8, 21] of the same molecule?
**A.** 114% (inactive)

**Q.** What about the viability [8, 22] of the same molecule?
**A.** 122% (inactive)

**Q.** And the viability [8, 23]?
**A.** 102% (inactive)

**Q.** What about the viability [8, 24] of the same molecule?
**A.** 96.2% (active)

**Q.** And the viability [8, 25]?
**A.** 113% (inactive)

**Q.** What about the viability [8, 26] of the same molecule?
**A.** 116% (inactive)

**Q.** And the viability [8, 27]?
**A.** 110% (inactive)

**Q.** And the viability [8, 28]?
**A.** 101% (inactive)

**Q.** And the viability [8, 29]?
**A.** 109% (inactive)

**Q.** What about the viability [8, 30] of the same molecule?
**A.** 129% (inactive)

**Q.** And the viability [8, 31]?
**A.** 117% (inactive)

**Q.** And the viability [8, 32]?
**A.** 107% (inactive)

**Q.** And the viability [8, 33]?
**A.** 114% (inactive)

**Q.** And the viability [8, 34]?
**A.** 122% (inactive)

**Q.** What about the viability [8, 35] of the same molecule?
**A.** 115% (inactive)

**Q.** And the viability [8, 36]?
**A.** 109% (inactive)

**Q.** What about the viability [8, 37] of the same molecule?
**A.** 129% (inactive)

**Q.** And the viability [8, 38]?
**A.** 135% (inactive)

**Q.** And the viability [8, 39]?
**A.** 141% (inactive)

**Q.** What about the viability [8, 40] of the same molecule?
**A.** 109% (inactive)

**Q.** Which viability [8, 9] does the source give for `CCc1cc(Nc2nccc(-c3c(-c4ccc(OC)c(C(=O)Nc5c(F)cccc5F)c4)nc4ccccn34)n2)c(OC)cc1N1CCC(N2CCN(S(C)(=O)=O)CC2)CC1` here?
**A.** 118% (inactive)

**Q.** What about the viability [8, 10] of the same molecule?
**A.** 127% (inactive)

**Q.** What about the viability [8, 11] of the same molecule?
**A.** 97.3% (active)

**Q.** And the viability [8, 12]?
**A.** 105% (inactive)

**Q.** And the viability [8, 13]?
**A.** 112% (inactive)

**Q.** What about the viability [8, 14] of the same molecule?
**A.** 120% (inactive)

**Q.** What about the viability [8, 15] of the same molecule?
**A.** 99.8% (active)

**Q.** And the viability [8, 16]?
**A.** 104% (inactive)

**Q.** What about the viability [8, 17] of the same molecule?
**A.** 116% (inactive)

**Q.** And the viability [8, 18]?
**A.** 121% (inactive)

**Q.** What about the viability [8, 19] of the same molecule?
**A.** 98.3% (active)

**Q.** And the viability [8, 20]?
**A.** 98.5% (active)

**Q.** And the viability [8, 21]?
**A.** 112% (inactive)

**Q.** What about the viability [8, 22] of the same molecule?
**A.** 119% (inactive)

**Q.** And the viability [8, 23]?
**A.** 102% (inactive)

**Q.** What about the viability [8, 24] of the same molecule?
**A.** 103% (inactive)

**Q.** And the viability [8, 25]?
**A.** 122% (inactive)

**Q.** And the viability [8, 26]?
**A.** 132% (inactive)

**Q.** And the viability [8, 27]?
**A.** 93.1% (active)

**Q.** And the viability [8, 28]?
**A.** 100% (inactive)

**Q.** And the viability [8, 29]?
**A.** 174% (inactive)

**Q.** And the viability [8, 30]?
**A.** 152% (inactive)

**Q.** And the viability [8, 31]?
**A.** 103% (inactive)

**Q.** What about the viability [8, 32] of the same molecule?
**A.** 103% (inactive)

**Q.** What about the viability [8, 33] of the same molecule?
**A.** 178% (inactive)

**Q.** And the viability [8, 34]?
**A.** 174% (inactive)

**Q.** And the viability [8, 35]?
**A.** 97.9% (active)

**Q.** What about the viability [8, 36] of the same molecule?
**A.** 88.3% (active)

**Q.** And the viability [8, 37]?
**A.** 176% (inactive)

**Q.** What about the viability [8, 38] of the same molecule?
**A.** 196% (inactive)

**Q.** What about the viability [8, 39] of the same molecule?
**A.** 92.9% (active)

**Q.** What about the viability [8, 40] of the same molecule?
**A.** 90.5% (active)
